The source made the active and inactive calls.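 The calls were made as follows, unless noted: active = visually confirmed hit in the image check and inhibition above 20%; inconclusive = visually confirmed hit but inhibition not above 20%; inactive = no visual hit in the image check.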
Key:
[1] = inhibitors of TNFa-induced NFkB p65 translocation, primary screen, imaging, HUVEC, MLSMR starter and 10KST1 sets (AID 438;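 active = inhibition above 20% together with a positive visual image hit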;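 also: compound added about 3h40 before a 20 min TNFalpha stimulation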;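 as to inhibition: signal is the nuclear over cytoplasmic p65 intensity ratio per well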); conditions: HUVEC TNFa-induced p65 nuclear translocation; cell count: measured here: nuclei count (cytotoxicity indicator), at 2.08 µM; inhibition: at 2 µM, stronger effect = higher value, 0% TNFa-plus-vehicle, 100% no-TNFa wells
[2] = inhibitors of mutant huntingtin aggregation, primary screen, imaging, exon1htt(103Q)mCFP cells, high-content imaging (AID 483;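 active = visual image review flags a hit and inhibition of aggregation exceeds 20%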;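 also: compound exposure lasted 3 days before fixation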;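 as to nuclei count: percent of the per-plate median nuclei count of sample wells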); conditions: exon1htt(103Q)mCFP cell line, aggregate imaging, at 2 µM; inhibition of aggregation: stronger effect = higher value; nuclei count: measured here: cell count, toxicity
[3] = inhibitors of E-selectin induction by TNFa, primary screen, imaging, HUVEC, immunofluorescence, MLSMR starter and 10KST1 sets (AID 487); conditions: HUVEC TNFalpha-induced E-selectin immunofluorescence imaging, at 2 µM; inhibition: stronger effect = higher value; nuclei count: measured here: cell number, toxicity;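 as to inhibition: signal is fraction of cell area covered by stained E-selectin grains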;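 as to nuclei count: 100% = median nuclei count of all wells on the same plate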
[4] = molecular target: Voltage-gated potassium channel subunit beta-2 (Rattus norvegicus) (UniProt P62483); assay: KvBeta enzyme negative modulators, primary screen, biochemical, NADPH fluorescence (AID 622;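 active = fluorescence slope higher than the sample average by over 3 SD, cut at about -0.22 in these data, passing the limit was not always enough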;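 also: slope of raw intensity against log time taken from 70 to 1610 s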); conditions: recombinant KvBeta, 4-cyanobenzaldehyde reduction, at 10 µM, stronger effect = higher value
Voltage-gated potassium channel subunit beta-2 (Rattus norvegicus), sequence (P62483 whole entry, looked up): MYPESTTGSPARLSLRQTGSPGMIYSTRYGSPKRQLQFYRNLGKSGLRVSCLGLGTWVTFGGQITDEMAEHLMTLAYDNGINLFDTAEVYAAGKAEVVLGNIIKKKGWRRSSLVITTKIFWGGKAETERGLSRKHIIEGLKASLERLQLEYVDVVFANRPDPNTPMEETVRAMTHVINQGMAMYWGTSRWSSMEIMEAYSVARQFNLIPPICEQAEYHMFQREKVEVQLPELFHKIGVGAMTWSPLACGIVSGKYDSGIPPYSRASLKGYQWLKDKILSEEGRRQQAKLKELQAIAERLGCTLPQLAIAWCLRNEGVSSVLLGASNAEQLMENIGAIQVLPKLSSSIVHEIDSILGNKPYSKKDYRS

[5] = molecular target: Voltage-gated potassium channel subunit beta-2 (Rattus norvegicus) (UniProt P62483); assay: KvBeta positive modulators, primary screen, biochemical, NADPH fluorescence (AID 623;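 active = NADPH fluorescence slope more negative than the mean of all samples by about 3 SD, 99.7% confidence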;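 also: fluorescence intensity change per second fitted from 20 to 320 s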); conditions: Recombinant KvBeta, NADPH fluorescence decrease slope, 10 min; at 10 µM; stronger effect = lower value
[6] = molecular target: Alpha-2C adrenergic receptor (Homo sapiens) (UniProt P18825); assay: modulators of alpha2C/GIRK thallium flux, primary screen, cell-based, HEK293 alpha2C/GIRK1/2 (AID 624;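 active = fluorescence slope after compound addition differing from the mean of all screened samples at 99.7% confidence, in either direction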;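 also: slope of fluorescence ratio to pre-addition baseline per second over 15 to 24 s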); conditions: thallium flux BTC fluorescence, at 10 µM, actives lie on both sides
Alpha-2C adrenergic receptor (Homo sapiens), sequence (P18825 whole entry, looked up): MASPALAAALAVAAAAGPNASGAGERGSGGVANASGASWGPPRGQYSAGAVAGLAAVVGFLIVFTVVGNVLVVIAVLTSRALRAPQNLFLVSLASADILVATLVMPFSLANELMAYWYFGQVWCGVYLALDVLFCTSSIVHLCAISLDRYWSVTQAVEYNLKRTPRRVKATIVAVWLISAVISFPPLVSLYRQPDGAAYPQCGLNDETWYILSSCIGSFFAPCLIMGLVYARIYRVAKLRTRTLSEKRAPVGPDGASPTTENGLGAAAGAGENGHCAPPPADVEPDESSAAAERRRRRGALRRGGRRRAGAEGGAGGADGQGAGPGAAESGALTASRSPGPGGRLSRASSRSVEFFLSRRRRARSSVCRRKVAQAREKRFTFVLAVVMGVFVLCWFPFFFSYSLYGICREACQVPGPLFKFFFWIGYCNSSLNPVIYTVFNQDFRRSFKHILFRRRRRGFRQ

[7] = inhibitors of Sendai virus-induced IRF3 signaling, primary screen, TLR/RLR signaling modifier project, cell-based, Sendai virus stimulus, luciferase, 10K MLSCN set (AID 602276;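 active = inhibition at or above 50% at 10 µM; inactive = inhibition below 50%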;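 also: firefly luciferase from ISG56 promoter only with Renilla not read in this screen; 0% = Sendai virus plus DMSO and 100% = medium plus DMSO without virus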); conditions: HEK293 RL24 IRF3 luciferase reporter, at 10 µM, stronger effect = higher value
[8] = inhibitors of poly I:C-induced TLR3 signaling, primary screen, cell-based, poly I:C stimulus, luciferase, 10K MLSCN set (AID 602277;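 active = inhibition of the reporter signal at or above 50%; inactive = inhibition below 50%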); conditions: HEK293-TLR3 RL24 IRF3 luciferase reporter, at 10 µM, stronger effect = higher value

Structure (SMILES) | cell count [1] | inhibition [1] | inhibition of aggregation [2] | nuclei count [2] [%] | inhibition [3] | nuclei count [3] [%] | fluorescence slope [4] | NADPH fluorescence slope [5] | slope [6] | inhibition [7] | inhibition [8]
O=C(c1ccc2c(c1)OCCO2)C1CCN(C(=O)c2ccc(F)cc2)CC1 | 326 | -10% (inactive) | -12% (inactive) | 110 | -77.5% (inactive) | 126 | -0.514 (inactive) | -4.4e-05 (inactive) | 0.00672 (inactive) | 7.11% (inactive) | -2.46% (inactive)
O=c1c2cc(N3CCOCC3)ccc2[nH]c(=S)n1CCCN1CCCCC1 | 522 | 6.2% (inactive) | -8.5% (inactive) | 121 | -2.6% (inactive) | 106 | -0.0837 (active) | 8.7e-06 (inactive) | 0.00508 (inactive) | -10.1% (inactive) | 23.3% (inactive)
Cc1nnc(SCC(=O)N(C(C)C)C(C)C)nc1C | 430 | 7% (inactive) | -8.2% (inactive) | 101 | -106% (inactive) | 115 | -0.599 (inactive) | -3.9e-05 (inactive) | 0.00322 (inactive) | 6.7% (inactive) | 8.25% (inactive)
O=C(CCn1c(=O)oc2ccccc21)N1CCCCCC1 | 776 | -23.3% (inactive) | -23.8% (inactive) | 123 | -26.2% (inactive) | 123 | -0.316 (inactive) | -5.9e-05 (inactive) | 0.00656 (inactive) | -8.11% (inactive) | -6.91% (inactive)
COc1ccc(S(=O)(=O)N2CCN(CC(=O)Nc3ccc(F)c(F)c3)CC2)cc1 | 322 | -7.6% (inactive) | 9.7% (inactive) | 94.6 | -62.9% (inactive) | 97.3 | -0.51 (inactive) | -2.7e-05 (inactive) | 0.00502 (inactive) | 22.7% (inactive) | 32% (inactive)
COc1cccc(-c2nnc(SCC(N)=O)n2-c2ccc(Cl)cc2)c1 | 327 | -6.5% (inactive) | -11.9% (inactive) | 107 | -60.5% (inactive) | 94.5 | -0.495 (inactive) | -0.000142 (inactive) | 0.00431 (inactive) | 8.3% (inactive) | 13.1% (inactive)
Cc1ccc2c(c1)N(CC(=O)Nc1ccc3c(c1)OCCO3)C(=O)CO2 | 362 | -4.9% (inactive) | -2.2% (inactive) | 84.3 | -6.2% (inactive) | 104 | -0.293 (inactive) | -5e-05 (inactive) | 0.0057 (inactive) | 38.1% (inactive) | 99.4% (active)
CCOC(=O)N1CCC2(O)CCCCC2C1c1ccc(F)cc1 (centres undefined) | 450 | -1.7% (inactive) | -11.2% (inactive) | 108 | -73.3% (inactive) | 109 | -0.439 (inactive) | 1.9e-05 (inactive) | 0.00629 (inactive) | 14.6% (inactive) | 22.6% (inactive)
O=S(=O)(Cc1ccccc1)N1CCCCCC1 | 451 | 5.2% (inactive) | -1% (inactive) | 91 | -42.3% (inactive) | 103 | -0.497 (inactive) | -5.8e-05 (inactive) | 0.00613 (inactive) | -4.29% (inactive) | 4.76% (inactive)
COc1ccc(Nc2nc(-c3sc(N)nc3C)cs2)cc1 | 661 | -5.8% (inactive) | -10.7% (inactive) | 116 | -75.8% (inactive) | 118 | -0.376 (inactive) | -6.4e-05 (inactive) | 0.0038 (inactive) | -13.1% (inactive) | -17.6% (inactive)
O=C(CSc1nnc(-c2c[nH]c3ccccc23)o1)N(Cc1ccccc1)c1ccc(F)cc1 | 295 | -6.1% (inactive) | 1% (inactive) | 95.3 | -20.3% (inactive) | 119 | -0.6 (inactive) | -2.1e-05 (inactive) | 0.00713 (inactive) | -15.4% (inactive) | -35.1% (inactive)
N#Cc1nc(-c2ccco2)oc1NCc1ccco1 | 658 | -9.1% (inactive) | -10.1% (inactive) | 120 | -12.2% (inactive) | 98.2 | -0.375 (inactive) | 5.2e-05 (inactive) | 0.00582 (inactive) | -2.68% (inactive) | -30.9% (inactive)
CC1=C(C(N)=O)C(c2cccnc2)n2nc(SCc3ccccc3Cl)nc2N1 (centres undefined) | 533 | -21.6% (inactive) | -13.4% (inactive) | 104 | -130% (inactive) | 107 | -0.463 (inactive) | -5.4e-05 (inactive) | 0.00786 (inactive) | -20.3% (inactive) | 19.5% (inactive)
O=C(CSc1nnc(COc2ccc(Cl)cc2)o1)OC1CCCCC1 | 530 | -5.9% (inactive) | -7.1% (inactive) | 119 | 9.7% (inactive) | 103 | -0.524 (inactive) | -5.9e-07 (inactive) | 0.00539 (inactive) | 1.22% (inactive) | -1.92% (inactive)
